# A selection: hits, their analogues and other compounds. The true share with any hit is near 2.8%.
# KDM5B inh = Primary screen for KDM5B Histone Demethylases FDH-coupled qHTS | Lysine-specific demethylase 5B (Homo sapiens), Q9UGL1 | KDM5B demethylase, FDH-coupled NADH fluorescence (FDH is formaldehyde dehydrogenase) | Potency, µM (highest dose often 57.7 µM), usual class: inhibitors | actives 2.6% (n = 220,000) | AID 1347165, 2019; active = well fitted inhibition curve with a large enough effect; inconclusive = small, poorly fitted or top-dose-only effect; inactive = no such curve, though single readings can be large or run the other way; also: potency is read from the fitted curve at half-maximal effect; 0% is about no effect; nearly all actives have a fitted effect of over 70% in size
# Target sequence (Q9UGL1 whole entry, looked up): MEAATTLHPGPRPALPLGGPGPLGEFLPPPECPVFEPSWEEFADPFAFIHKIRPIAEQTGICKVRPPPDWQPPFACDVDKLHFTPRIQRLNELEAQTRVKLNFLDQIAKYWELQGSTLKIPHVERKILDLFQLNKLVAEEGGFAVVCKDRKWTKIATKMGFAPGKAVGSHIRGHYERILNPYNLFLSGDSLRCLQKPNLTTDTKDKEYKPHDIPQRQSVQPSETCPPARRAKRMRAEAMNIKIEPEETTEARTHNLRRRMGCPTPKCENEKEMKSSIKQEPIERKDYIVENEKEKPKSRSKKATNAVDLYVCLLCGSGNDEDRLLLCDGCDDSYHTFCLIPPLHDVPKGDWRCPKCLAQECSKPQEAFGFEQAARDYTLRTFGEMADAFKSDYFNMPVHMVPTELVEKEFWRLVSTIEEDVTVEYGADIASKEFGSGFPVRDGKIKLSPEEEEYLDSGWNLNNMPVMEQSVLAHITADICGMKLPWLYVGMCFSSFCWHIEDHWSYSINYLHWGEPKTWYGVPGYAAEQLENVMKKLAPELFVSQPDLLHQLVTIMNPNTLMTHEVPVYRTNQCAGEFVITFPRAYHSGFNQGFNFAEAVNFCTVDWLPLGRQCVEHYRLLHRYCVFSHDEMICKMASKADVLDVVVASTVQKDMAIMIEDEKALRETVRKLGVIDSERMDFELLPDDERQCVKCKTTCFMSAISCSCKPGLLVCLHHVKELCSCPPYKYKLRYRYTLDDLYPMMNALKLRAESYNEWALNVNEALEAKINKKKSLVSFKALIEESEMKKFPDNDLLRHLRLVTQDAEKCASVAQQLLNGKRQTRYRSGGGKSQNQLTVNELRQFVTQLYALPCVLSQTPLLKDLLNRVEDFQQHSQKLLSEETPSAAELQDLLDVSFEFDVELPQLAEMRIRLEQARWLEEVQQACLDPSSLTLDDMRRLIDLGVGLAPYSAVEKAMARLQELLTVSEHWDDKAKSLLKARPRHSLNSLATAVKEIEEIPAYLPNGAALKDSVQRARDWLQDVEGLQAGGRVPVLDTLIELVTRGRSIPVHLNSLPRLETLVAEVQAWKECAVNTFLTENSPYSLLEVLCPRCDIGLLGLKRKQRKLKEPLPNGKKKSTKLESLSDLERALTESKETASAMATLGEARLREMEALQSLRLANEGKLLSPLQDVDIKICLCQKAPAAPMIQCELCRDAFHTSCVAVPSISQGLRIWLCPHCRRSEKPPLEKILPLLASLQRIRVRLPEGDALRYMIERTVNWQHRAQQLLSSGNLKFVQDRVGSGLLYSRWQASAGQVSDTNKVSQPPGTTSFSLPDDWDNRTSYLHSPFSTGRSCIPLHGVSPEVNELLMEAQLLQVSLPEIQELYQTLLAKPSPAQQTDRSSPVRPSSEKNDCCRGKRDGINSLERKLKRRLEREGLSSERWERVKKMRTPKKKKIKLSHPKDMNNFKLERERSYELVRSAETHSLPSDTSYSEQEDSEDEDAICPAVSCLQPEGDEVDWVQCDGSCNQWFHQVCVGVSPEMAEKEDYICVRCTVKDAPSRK
#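 KDM5BΔAP (200 nM final) in 50 mM HEPES pH 7.5, 0.01% Tween-20 was preincubated 10 min at RT with compound over a concentration range. Substrate mix (H3K4me3 12.5 µM, α-KG 25 µM, Fe²⁺, ascorbate, NAD⁺, FDH) was added, and NADH fluorescence change over 30 min gave dose-response curves.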
# IP6K1 inh = Primary qHTS assay for small molecule inhibitors of Inositol hexaphosphate kinase 1 (IP6K1) | activity change, % (series mostly up to about 58 µM) | Inositol hexakisphosphate kinase 1 (Homo sapiens), Q92551 | actives 0.81% (n = 140,000) | AID 1645851, 2021 | IP6K1 kinase, ADP-Glo luminescence, 2 h; active compounds read low; in the data active = activity change below about -25%; also: % is scaled to controls: 0 for no effect and ±100 for the full control effect
#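 ADP-Glo luminescence measures ADP made by human IP6K1 during a 2 h RT reaction with ATP/IP6 (mix at 1.3 mM/130 uM); top library doses 57.5 and 19.1 uM final.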
# * = called active by the depositor; i = inactive; ? = inconclusive; · = no result shown; ! = not confirmed by another sample.
SMILES,KDM5B inh,IP6K1 inh
CCC(=O)N1CC(C(=O)Nc2ccccn2)C2(CCOCC2)C1 (configuration not stated),i,21
Cc1occc1-c1nc2ccncc2[nH]1,32µM*!,2
COc1ccc(-c2cnc3n[nH]c(-c4ccccc4C)c3n2)cn1,?,7
Cc1ccc(C)c(NC(=O)c2cc3c(N4CCSCC4)nc(C)cn3n2)c1,32µM*,-1
O=C1CCN(C[C@@H](O)COCc2ccccc2)c2ccc(F)cc2CN1Cc1ccccc1,·,18
CCOc1cc(/C=C/c2ccc3cccc(OC(C)=O)c3n2)ccc1OC(C)=O,i,·
Cn1ncc2c(C(=O)NCc3cccnc3)cc(-c3ccc([S+](C)(=O)[O-])cc3)nc21,79µM*,-4
Cc1ccc2c(C(=O)NCCN3CCCCC3)cc(NC(=O)C(C)C)cc2n1,22µM*,16
O=C(c1ccccn1)N1CCOc2c(O)cc(-c3cccc(Cl)c3)cc2C1,?,0
COc1cccc(-c2c(C(=O)NCC3CC3)nc3sccn23)c1,·,12
CN(C)c1ccc(-c2nnnn2[C@H]2CO[C@H]3[C@@H]2OC[C@@H]3NC(=O)Nc2ccc(Oc3ccccc3)cc2)cc1,13µM*,4
CC1(C(=O)NCc2cccc(Cl)c2)CCc2cnc(N3CCOCC3)nc21 (configuration not stated),35µM*,3
COc1ccc(CNC(=O)c2nc(-c3ccccc3OC)cc3c2ccn3C)cc1OC,i,-4
COc1cccc(-c2cccc(C(=O)N3CCN(C(=O)Nc4ccccc4)CC3)c2)c1,·,0
Oc1ccc(-n2nnnc2SCc2cc(Cl)c3c(c2)OCCCO3)cc1,i,·
Cc1noc(C)c1CN1CCNc2cnc(OCc3cccnc3)cc2C1,?,-2
O=C1CC2(CCN(C(=O)C3CCCN(C(=O)Nc4ccc(Cl)cc4)C3)CC2)Oc2ccccc2N1 (configuration not stated),·,-11
Cc1nn(-c2ccccc2)c2c1C(C1CC1)N(CC1CN(C(=O)C3CC3)C1)C2=O (configuration not stated),·,17
COc1cc(C=O)c(Br)cc1OC(C)C,i,·
Cn1cccc1CN1CCC(N2CCOC2=O)CC1,89µM*,-12
COc1ccc(-c2nc(S(=O)(=O)c3ccc4c(c3)OCCO4)c(N3CCN(C)CC3)o2)cc1,i,·
COc1ccccc1-c1nc(-c2nnn3c2COC(c2ccc(Cl)cc2)C3)no1 (configuration not stated),14µM*,-13
O=C(C1CCCCN1Cc1ccc(-c2ccsc2)cc1)N1CCC(Cc2ccccc2)CC1 (configuration not stated),·,0
Cc1noc(C)c1[S+](=O)([O-])N1CCC2(C1)N=C(c1cccnc1)C(=O)N2 (configuration not stated),i,-3
CN1CCC(N(Cc2ccccc2)[C@@H]2C[C@@H]3CO[C@H](c4ccccc4)C[C@@H]3C2)CC1,·,23
SMILES,KDM5B inh,IP6K1 inh
CCN(CC)c1ccc2nnc(CCC(=O)N3CCC(C)CC3)n2n1,i,·
Cc1nnc(-c2cc(-c3cccc(F)c3)ccn2)n1Cc1ccccc1,i,-1
COc1ccccc1-c1cc(C(=O)NCc2cccnc2)c2c(c1)N(C)CCO2,40µM*,-10
CC(=O)N1CCC2(CC1)CCN(c1ncccc1C#N)CC2CO (configuration not stated),32µM*,-7
COc1ccccc1-c1ccc(CN2CCCCC2C(=O)N(C)C)cc1 (configuration not stated),·,11
Cc1cc(O)c(C)c(C)c1O,i,13
CC(=O)Nc1ccc(NC(=O)Cn2cccc2-c2nc(-c3ccc(F)cc3)no2)cc1,i,16
Cc1cccc(C)c1-c1nc(C(=O)NC(C)C)n2ccccc12,?,14
O=C(NCCCc1ccccc1)c1n[nH]c2c1CN(C(=O)c1ccc3c(c1)OCO3)CC2,·,-1
O=c1[nH]c(C2CCCN(Cc3ccc(-c4cc(F)cc(F)c4)cc3)C2)nc2ccc(F)cc12 (configuration not stated),?,6
CN1CCC2(C1)CN(CC1CCOCC1)c1ccc(C(=O)NCc3ccccc3)cc12 (configuration not stated),40µM*,3
O=C(O)C(c1c[nH]c2ccc(OCc3ccccc3)cc12)N1CCN(CCOCCO)CC1 (configuration not stated),i,·
Cc1ccc(-c2cc(C(=O)NCCCc3ccccc3)c3cnn(C)c3n2)c(C)c1,·,-4
NC(=O)C1CCCN(Cc2ccc(-c3cnc4c(OCc5ccccc5)nccn34)cc2)C1 (configuration not stated),28µM*,0
O=C(O)CCn1ncc2cc(OCC3CCN(c4ncccn4)CC3)ccc21,?,-5
Cn1ncc2c(C(=O)NC3CCCC3)cc(-c3ccccc3C(F)(F)F)nc21,·,-5
CCOc1ccc(C(=O)N2CCCC3(C2)Nc2cccnc2NC3=NC2CCCC2)cc1 (configuration not stated),32µM*,0
COc1nc2nc(CCc3ccccc3)n(C)c2cc1-c1ccc(CO)cc1,35µM*,-2
Cn1cccc1C(=O)N1CCO[C@@H](COc2ccccn2)[C@@H]1c1ccccc1,·,13
Cc1ccc(C(=O)NC(Nc2ccc(Cl)cc2)C(Cl)(Cl)Cl)cc1 (configuration not stated),i,·
COc1cccc(-c2ncc3c(n2)OCCN(c2cccc(C(F)(F)F)c2)C3=O)c1,i,-12
COc1ncccc1N1CC2(COCC(=O)N(Cc3cccc(OC(F)(F)F)c3)C2)C1,7.1µM*,1
CC(=O)Nc1ccc(S(=O)(=O)N2C[C@@H]3C[C@H](C2)c2ccc(-c4ccccc4C)c(=O)n2C3)cc1,25µM*,12
CN1CCC(Nc2nccc3c(=O)cc(N(C)c4ccccc4)oc23)CC1,i,-18
COc1ccc(C(=O)NC2CN(c3ccnc4ccnn34)C2)cc1,·,-4
SMILES,KDM5B inh,IP6K1 inh
O=C(c1ccncc1)N1CCc2nc3cc(-c4ccccc4Cl)[nH]n3c(=O)c2C1,16µM*,5
N#Cc1cccc(CN2CCc3nc(C(=O)Nc4cccc(C(F)(F)F)c4)oc3CC2)c1,35µM*,1
Cc1cc(C(=O)OCC(=O)Nc2ccccc2C)c2ccccc2n1,i,·
CCCN1CCN(C(=O)C2CCc3ncc(-c4ccsc4)n3C2)CC1 (configuration not stated),?,8
CC(Nc1nc(-c2ccccc2F)nc2ccccc12)c1ccccc1 (configuration not stated),i,·
CC(=O)N1CCCC(N2C(=O)c3c(c(C)nn3-c3ccccc3)C2C(C)C)C1 (configuration not stated),·,8
COc1ccccc1Nc1ccnc(N2CCC(N[S+](=O)([O-])c3ccc(C)cc3)CC2)n1,·,-1
O=C(CCC1CCCC1)NCc1nnc2c(-c3nc(C4CC4)no3)cccn12,11µM*,-4
COc1ccccc1NC(=O)/C(C#N)=C/c1coc2ccc(C)cc2c1=O,i,·
